Shown are actives, neighbours in structure and some others; about 2.1% of the full set was active somewhere.
MLLE-PAM2 inh: inhibitors of microRNA-mediated deadenylation, human PABP1 MLLE binding; inhibition, % at 20 µM; GST-MLLE / FITC-PAM2 fluorescence polarization; P11940; actives 0.36% (n = 360,000); in the data active means inhibition above about 35%, passing the limit was not always enough
eIF4H FP inh: inhibitors of RNA binding by human eIF4H. Q15056. eIF4H fluorescence polarization binding assay. inhibition, % at 35 µM. actives 0.94% (n = 290,000). AID 2012;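 further: calls also rest on retests at 20 µM and on dose response follow-up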
CendR NRP1 mod: modulators of CendR peptide binding to human neuropilin-1; O14786; FAM-RPARPAR peptide binding to NRP-1, fluorescence polarization; inhibition, % at 25 µM; actives 0.85% (n = 360,000);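 active means inhibition or corrected inhibition above about 18%, plus a signal ratio from 0.5 to 1.5, limit read from the data, passing the limit was not always enough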
PABP FP inh: PABP-poly(A) binding inhibition; P11940; PABP-poly(A) RNA binding, fluorescence polarization; inhibition, % at 35 µM; actives 1% (n = 290,000); AID 2014;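 further: calls also rest on retests at 20 µM and on dose response follow-up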
Each line names hits and unclear results; the compound was inactive in the other large screens. Unless noted, how the calls were made is not given here.

C#CCOCCOCCOCCNc1nc(N2CCN(C(=O)[C@H]([C@@H](C)O)n3cc(CCCCN)nn3)CC2)nc(N2CCN(C(=O)[C@H](Cc3ccc(O)cc3)n3cc(CCO)nn3)CC2)n1	CendR NRP1 mod 22
O=C1c2ccccc2COc2ccc(O)cc21	eIF4H FP inh 51.4
CCC(C(=O)NCc1cccs1)n1nc(C)n2c(cc3occc32)c1=O (stereo not drawn)	none
Cn1c(=O)c2c(=O)cc(N)[nH]c2n(C)c1=O	MLLE-PAM2 inh 43
NS(=O)(=O)c1ccc(-c2ccc(/C=N/NC(=O)c3ccc([N+](=O)[O-])cc3)o2)cc1	none
C=CCNc1nc(C(=O)OCC(=O)c2ccc(Cl)cc2)cs1	none (no result: eIF4H FP inh, PABP FP inh)
O=C(Nc1ccccc1C(=O)N1CCCCC1)c1cccs1	none
Cc1ccc(C)c(S(=O)(=O)N2CCN(C(=O)C3CCN(c4ncnc5sc(C)c(C)c45)CC3)CC2)c1	none (no result: eIF4H FP inh, PABP FP inh)
Cc1cc(C)n(NC(=S)NC2CCCC2)c(=O)c1C#N	MLLE-PAM2 inh 45
COc1ccccc1N1CCN(S(=O)(=O)c2ccc(-n3cnnn3)cc2)CC1	eIF4H FP inh 71
N=C1/C(=C/c2ccc(-c3cccc(C(=O)O)c3)o2)C(=O)N=C2SC=C(c3ccccc3)N12	eIF4H FP inh 52, PABP FP inh 11
O=C(O)c1ccc(Cn2cnc3scc(-c4ccccc4)c3c2=O)cc1	none
COc1ccccc1-c1cc2nc(-c3ccccc3)cc(N3CCN(C(=O)c4ccoc4)CC3)n2n1	none (no result: eIF4H FP inh, PABP FP inh)
c1ccc(CSc2nnc(-c3ccncc3)o2)cc1	CendR NRP1 mod 26
Nc1ncnc2oc(-c3ccco3)c(-c3ccco3)c12	eIF4H FP inh 104, PABP FP inh 94
CCc1cc(=O)oc2cc(C)c(CN3CCCCC3)c(O)c12	eIF4H FP inh 70, PABP FP inh 79
CCC(NC(=S)NCc1ccc(F)cc1)c1ccccc1 (stereo not drawn)	none
COc1ccc(C2Nc3cccc4cccc(c34)N2)cc1Br	eIF4H FP inh 62.5
Fc1ccc(CN2CC[C@H]3C=CCc4cccc(c43)C2)cc1	MLLE-PAM2 inh 47 (no result: eIF4H FP inh, PABP FP inh)
O=C(NC(=S)Nc1ccc(NC(=O)c2cccs2)cc1)c1cc2ccccc2o1	eIF4H FP inh 96, PABP FP inh 25
O=C(/C=C/[C@H]1O[C@@H](n2cnc3c(NC(=O)c4ccccc4)ncnc32)[C@H](O)[C@@H]1O)NCC1CCCCC1	none (no result: eIF4H FP inh, PABP FP inh)
Cc1ccc(-c2cccc(C3CC=CC4C3C(=O)N(Cc3ccccc3)C4c3cc(C)ccc3F)c2)cc1 (stereo not drawn)	CendR NRP1 mod 30
Cc1ccc(OCCC(=O)OCC(=O)N2CCN(S(=O)(=O)c3ccc(C)cc3)CC2)cc1	none (no result: eIF4H FP inh, PABP FP inh)
Cc1nnc2n1NC(c1ccc(Cl)cc1)C(C(=O)N1CCC(C)CC1)S2 (stereo not drawn)	CendR NRP1 mod 23
CCN1CCN(C(=O)CSc2cc(=O)n(CC)c3ccccc23)CC1	none
Cc1nc2cc(Cl)ccc2n1-c1ccccc1	none
COc1ccc(Cc2nnc(SCC(=O)Nc3ccc(N4CCOCC4)cc3)o2)cc1	none
CCOC(=O)c1nnn(-c2nonc2N)c1COc1ccc(F)cc1	none
Cc1cccc(NC(=S)NC(=O)c2cccs2)n1	MLLE-PAM2 inh 41
Cc1ccsc1CN(C)c1ncnc2ccc(-c3ccoc3)cc12	none (no result: eIF4H FP inh, PABP FP inh)
CCCN1CCc2nc(SCC(=O)Nc3ccc(C)c(Cl)c3)[nH]c(=O)c2C1	none
COc1ccccc1OCC(=O)NCc1cccs1	none
Cc1c(C(=O)Nc2cccc(Cl)c2)c2ccccn2c1CCc1ccncc1	eIF4H FP inh inconclusive, PABP FP inh 85
Oc1cccc(NC(=S)N=Nc2c(O)[nH]c3ccccc23)c1	MLLE-PAM2 inh 38.2
Cc1cccc(OC(C)C(=O)NCc2ccc(S(N)(=O)=O)cc2)c1 (stereo not drawn)	none
O=C1ON=C(c2ccccc2)/C1=C/c1ccc(O)c(O)c1	PABP FP inh 15
Cc1ccc(C(=O)CSc2cc(C)nc(SCC(=O)c3ccccc3)n2)cc1	none
Cc1cccc(C)c1C(O)c1ncc(-c2ccccc2F)[nH]1 (stereo not drawn)	none (no result: eIF4H FP inh, PABP FP inh)
CN(Cc1ccc2c(c1)CCCN2C)C(=O)[C@H]1O[C@@H](n2ccc(=O)[nH]c2=O)[C@H](O)[C@@H]1O	MLLE-PAM2 inh 47, CendR NRP1 mod 27 (no result: eIF4H FP inh, PABP FP inh)
Cc1cc(C)nc(SCc2ccc(C(=O)N/N=C/c3cccc(O)c3O)cc2)n1	eIF4H FP inh 97.4, PABP FP inh active
Cc1cc2c(N)cccc2nn1	eIF4H FP inh 96.2, CendR NRP1 mod 41.2, PABP FP inh 87.5
Cc1cc(C)n2nc(-c3ccc(F)cc3)cc2n1	none (no result: eIF4H FP inh, PABP FP inh)
Nc1cccn2c(-c3ccc(Cl)c(Cl)c3)cnc12	eIF4H FP inh 95, PABP FP inh 32

Source: PubChem (Sanford-Burnham Center for Chemical Genomics)
